The record followed here is PubChem BioAssay AID1508622 (National Center for Advancing Translational Sciences (NCATS), 2021).

Active and inactive are the calls of the source. A call without a number means that no potency is given here. Calls come from the whole dose curve; as a rule, active = well fitted activation curve with a large enough effect; inconclusive = small, poorly fitted or top-dose-only effect; inactive = no such curve, though single readings can be large or run the other way.
Potency is the fitted concentration of half-maximal effect.

The test is described as follows: Confirmatory qHTS for Identification of Small Molecule Activators of Huntingtin-Antisense Promoter Activity. To be noted: HEK293 HTT-AS promoter firefly luciferase reporter, 24 h; series mostly up to 57.5 µM. A digest of the protocol:
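Plated reporter HEK293 cells (24 h) received library compounds at up to 57.5 uM final or 50 uM PTC124, incubated 24 h at 37C; firefly luciferase luminescence was then recorded with Dual-Glo reagent.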
With `CC1=C(C(=O)OC2CCCC2)C(c2ccccc2Cl)CC(=O)N1` (stereo not drawn), the Potency result is “inactive”.

Regarding `CCN1C(=O)c2ccccc2Sc2ccc(NC(=O)Nc3cccc([N+](=O)[O-])c3C)cc21`, the Potency entry is “inactive”.

For the molecule `CSc1cccc(NC(=O)C2CCN(C(=O)c3cnn(-c4ccccc4)c3-n3cccc3)CC2)c1`, the Potency result was “inactive”.

As for `COc1ccccc1NC(=O)c1ccc(-c2nc(COc3ccc(C)cc3)c(C)o2)cc1`, the Potency result was “inactive”.

As to `CC(C)OCc1cc(CN2CCN(c3cccc(C(F)(F)F)c3)CC2)c(O)c2ncccc12`, the Potency entry was “inactive”.

For `COc1ccc2c(c1)CCc1c(C(=O)Nc3c(C)nn(Cc4ccccc4C)c3C)noc1-2`, the Potency result is “inactive”.

For `COc1ccc(-c2cc(C)no2)cc1S(=O)(=O)N1CCN(c2ccccc2F)CC1`, the Potency entry was “inactive”.

As to `CC(C)Cc1ccc(S(=O)(=O)Nc2ccc3[nH]c(=O)[nH]c3c2)cc1`, the Potency result was “inactive”.

Consider `COc1ccc(CCNC(=O)c2ccc3c(c2)N(Cc2ccc(F)cc2)CCS3)cc1OC`, for which the Potency result is “inactive”.

Turning to `CCN(c1ncnc2c1cnn2-c1cc(Cl)ccc1C)C1CCCCC1`, the Potency result is “inactive”.

`Cc1ccc(NC(=O)c2c(NC(=O)C(F)(F)F)sc3c2CCCCC3)cc1`: the Potency entry was “inactive”.

`COc1ccc(Br)cc1CNC(=O)CSc1n[nH]c(-c2ccccc2)n1`: the Potency result was “inactive”.

`Cc1cccc(N2CCN(C(=O)C3CCN(S(=O)(=O)c4c(C)noc4C)CC3)CC2)c1C`: the Potency result was “inactive”.

Consider `CCC(C(=O)NCc1ccc(OC)c(OC)c1)n1nc(C)c2c(C)n(-c3ccc(C)cc3)nc2c1=O` (stereo not drawn), for which the Potency result was “inactive”.

With `COc1ccc(N2CCN(CCCNC(=O)c3c(C)nn(-c4ccc(F)cc4)c3-n3cccc3)CC2)cc1`, the Potency result was “inactive”.

In the case of `CCCOC(=O)c1cccc(NC(=O)c2c(-c3ccccc3Cl)noc2C)c1`, the Potency result is “inactive”.

Regarding `Cc1ccc(-c2ncn(-c3ccc(Nc4nccc(-c5cccc(N6CCOCC6)c5)n4)cc3)n2)cn1`, the Potency entry is “inactive”.

Turning to `CCc1c(C)nc2nncn2c1Nc1ccc(C(C)C)cc1`, the Potency entry is “inactive”.

Turning to `Cc1ccccc1Nc1sc(C(=O)c2ccc(F)cc2)c(N)c1C(=O)NCCc1ccccc1`, the Potency entry is “inactive”.

As for `CCOc1ccc(NCc2cccn2-c2nnc(N3CCC(C(=O)NCCc4ccc(OC)c(OC)c4)CC3)s2)cc1`, the Potency entry was “inactive”.

With `CCN(C(=O)c1cc2c(s1)-c1ccccc1OC2)c1cccc(C(F)(F)F)c1`, the Potency entry was “inactive”.

With `CCc1ccc(CNC(=O)c2cccc(-n3c(C)nc4cccnc43)c2)cc1`, the Potency result was “inactive”.

Take `COc1cccc(C(=O)NCCSc2c(-c3ccc(F)cc3)[nH]c3ccccc23)c1OC`: the Potency result is “inactive”.

`COc1ccc(NC(=O)c2ccc(-c3nc(CSc4ccc(C)cc4)c(C)o3)cc2)cc1Cl`: the Potency result is “inactive”.

As to `CC(C)C(=O)N1c2ncnn2C2(CCCCC2)[C@@H]2CCCC[C@@H]21`, the Potency entry was “inactive”.

On to `CCOc1cc(CNCCSc2nnnn2-c2ccccc2)cc(Cl)c1OC`, for which the Potency result is “inactive”.

Regarding `Cc1ccc(C(Nc2ccccn2)c2ccc3cccnc3c2O)cc1` (stereo not drawn), the Potency entry was “inactive”.

Turning to `O=C(Cn1cc(S(=O)(=O)Cc2ccccc2F)c2ccccc21)Nc1ccc(F)c(Cl)c1`, the Potency entry is “inactive”.

Regarding `O=S(=O)(NCC(c1ccco1)N1CCN(c2ccc(F)cc2)CC1)c1cc(F)ccc1F` (stereo not drawn), the Potency entry was “inactive”.

As to `CC(=O)Nc1cccc(NC(=O)Cc2csc(COc3cccc(C)c3)n2)c1`, the Potency entry is “inactive”.

As for `CCOc1ccc(-c2cc(C)n3nc(C(=O)Nc4ccc(C)c(C)c4)cc3n2)cc1`, the Potency result was “inactive”.

On to `Cc1ccc(C(=O)NCc2ccc3c(c2)CCN3C(=O)c2ccc(C)cc2)cc1`, for which the Potency result was “inactive”.

For `CCCCc1nc2cc(C=CC(=O)NO)ccc2n1CCN(CC)CC`, the Potency was 8.49 µM (active).

`COc1ccc(NC(=O)c2ccc(-c3nc(CSc4ccccc4)c(C)o3)cc2)c(OC)c1`: the Potency entry is “inactive”.

With `O=C(Nc1cccc(C(=O)N2CCN(c3ccc(Cl)cc3)CC2)c1)c1nsc2ccccc12`, the Potency was 0.151 µM (active).

As to `Cc1ccc(C)c(N2CCN(S(=O)(=O)c3cc(C(=O)Nc4ccccc4C(F)(F)F)ccc3F)CC2)c1`, the Potency result is “inactive”.

In the case of `Cc1c(NS(C)(=O)=O)cccc1-c1nc2ccccc2s1`, the Potency result is “inactive”.

Regarding `CCOc1ccc(-n2ccnc2SCC(=O)Nc2cc(C)ccc2C)cc1`, the Potency entry was “inactive”.
